# Source: PubChem BioAssay
# Sampled rows, rich in hits. Any-hit rate of the full collection: about 19%.
# HT1080NT lethal: kills 2HG-producing HT-1080-NT fibrosarcoma cells | HT-1080-NT fibrosarcoma viability, CellTiter-Glo ATP luminescence, 48 h | Potency, µM (titrated, usually from 46.1 µM), for the others: at the top dose activity, negative = less viability, actives largely listed as cytotoxic | AID 686970 | 360,000 compounds, 1.6% hits;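 further: NT is the 2HG producing partner of a matched IDH1 knockdown line; potency means the concentration at half of the fitted maximal effect; 0% = DMSO-treated cells and -100% = media-only wells without cells; nearly all actives have a fitted effect of over 55% in size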
#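 750 cells/well, RPMI + 5% FBS; 2 h settle, compound pin-transfer, 48 h at 37 degrees C. CellTiter-Glo 10 min RT, luminescence. Normalized to DMSO and media-only wells.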
# HT1080 IDH1KD tx: kills HT-1080 cells with IDH1 knockdown. HT-1080 IDH1 knockdown viability, ATP luminescence, 48 h. Potency, µM (titrated, usually from 46.1 µM), for the others: at the highest dose activity, negative = toxicity, usual class: cytotoxic. 360,000 compounds, 2% hits. AID 686971;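 further: potency means the concentration at half of the fitted maximal effect; 0% = DMSO wells and -100% = cell-free medium wells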
#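 Luminescent ATP read-out (CellTiter-Glo, 10 min at room temperature) after 48 h compound exposure at 37 °C gave viability of IDH1-knockdown HT-1080 cells. Activity was normalised to DMSO and cell-free wells, then fitted as concentration-response curves.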
# ELG1 DNA repair: blocks ELG1-dependent DNA repair in HEK293T cells. HEK293T ELG1-luciferase reporter, luminescence, 16 h; DNA damage induced by 5-fluorouridine. Potency, µM (top dose mostly 46.1 µM), without a hit: top-dose activity change, negative = inhibition, hits mostly inhibitors. 330,000 compounds, 2.3% hits. AID 504467; further: potency means the concentration at half of the fitted maximal effect; nearly all actives have a fitted effect of over 55% in size
#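 Quantitative HTS, concentration-response format. 2,000 cells/well co-treated with 5-fluorouridine and compound, 16 hr in 5% CO2 at 37 °C; ONE-Glo luminescence read after 30 min.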
# TDP1 cell noCPT: qHTS for Inhibitors of human tyrosyl-DNA phosphodiesterase 1 (TDP1): qHTS in cells in absence of CPT. DT40 Tdp1-/- hTDP1 cells, no CPT, ATP luminescence, 48 h. Potency, µM (highest dose often 46.2 µM), for inactives: top-dose activity change, negative = growth inhibition, hits mostly inhibitors. AID 686978, 2013. 420,000 compounds, 15% hits; further: potency means the concentration at half of the fitted maximal effect; nearly all actives have a fitted effect of over 55% in size
#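 A cellular qHTS used chicken DT40 cells lacking endogenous Tdp1 but carrying stably transfected human TDP1. Compounds were applied without camptothecin, and cell growth kinetics were judged by ATP-dependent luminescence after ≥48 hr.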
# TDP1 cell CPT: DT40-hTDP1 cell growth loss with CPT. AID 686979. chicken DT40 Tdp1-/-;hTDP1 cells + 20 nM CPT, ATP luminescence, 48 h. Potency, µM (top dose mostly 46.2 µM), inactives show at the top dose activity change, negative = growth inhibition, most hits filed as inhibitors. 420,000 compounds, 12% hits; further: potency means the concentration at half of the fitted maximal effect; nearly all actives have a fitted effect of over 55% in size
#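 Chicken DT40 Tdp1-/- cells complemented with human TDP1, 400 cells/well, exposed to compounds plus 20 nM camptothecin for at least 48 h at 37 C; viability read as ATP content by CellTiter-Glo luminescence.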
# IL1B secr inh: inflammasome signaling inhibition, IL-1 beta readout | THP-1 LPS/ATP IL-1B secretion, AlphaLISA, 16 h; hits give low values | activity change, % at 57.5 µM | 360,000 compounds, 4.7% hits | AID 743279; in the data active means activity change below about -50%; inconclusive means mostly about -30% to -49%
#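 THP-1 cells pretreated 1 hr with compounds (up to 57.5 uM final), then stimulated with LPS (250 ng/mL final) plus ATP (1.25 mM final); secreted IL-1B measured by AlphaLISA after 16 hr, decreased signal indicating inhibition.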
# * marks the source's active call; other numbers are inactive results; i = inactive; ? = inconclusive; . = not tested or not shown. Unless noted, the call rests on the fitted dose curve; in most records, active means well fitted curve in the direction sought with a large enough effect; inconclusive means small, poorly fitted or top-dose-only effect, or another doubt; inactive means no such curve, though single readings can be large; an effect the other way counts as inactive or inconclusive. Unless noted, on the % scale 0 is the no-effect control and ±100 the full control effect.
SMILES,HT1080NT lethal,HT1080 IDH1KD tx,ELG1 DNA repair,TDP1 cell noCPT,TDP1 cell CPT,IL1B secr inh
COc1ccc(C(=O)Nc2ccccc2C(=O)NC(C)C)cc1OC,10%,13%,18µM*,?,?,-18
CC(=O)Nc1ccc(S(=O)(=O)NC2(c3ccccc3)C(=O)N(C)C(=O)N(C)C2=O)cc1,5%,8%,.,-7%,-18%,17
COc1ccc2[nH]c3c(c2c1)CCN1C(=O)C(CC(=O)NCc2cccc(C(F)(F)F)c2)C[C@H](C(=O)N2CCCCC2)[C@@]31CCc1ccccc1 (stereo partly specified),2%,0%,-2%,?,16µM*,?
CCC(C(=O)N1CCN(c2ccc(OC)cc2)CC1)n1nc(C)n2c(cc3occc32)c1=O (stereo unspecified),.,.,.,18µM*,18µM*,.
Cc1ccc(S(=O)(=O)N(Cc2ccc(C(F)(F)F)cc2)C(=O)N2CCN(C)CC2)cc1,0%,5%,12%,-12%,0%,10
COc1ccc(C2c3ccc(O)cc3Oc3ncn(CCN4CCOCC4)c(=N)c32)cc1OC (stereo unspecified),11%,-7%,-17%,-12%,-25%,?
CC(=O)c1ccc(NC(=O)CN(C)S(=O)(=O)c2cc3c(cc2Cl)NC(=O)CO3)cc1,.,.,.,?,-16%,.
CCc1ccc(S(=O)(=O)c2cn(Cc3ccccc3F)c3cc(OC)c(OC)cc3c2=O)cc1,.,.,.,?,15µM*,.
CCCCC(=O)O[C@]1(C(=O)CO)[C@H](C)C[C@H]2[C@@H]3CCC4=CC(=O)C=C[C@]4(C)[C@@]3(F)[C@@H](O)C[C@@]21C,.,.,.,13µM*,19µM*,.
Cc1c(C(=O)Nc2ccc(C(=O)Nc3ccccc3)cc2)cccc1[N+](=O)[O-],0%,-5%,?,-11%,-22%,-14
Cc1ccc(NC(=S)Nc2ccc(F)cc2)cc1C,-3%,0%,?,?,?,-58*
CC(C)OC(=O)c1cccc(C(=O)OCc2ccco2)n1,-2%,24%,?,21µM*,?,-74*
CN(c1ccccc1)S(=O)(=O)c1ccc(Cl)c(C(=O)Nc2nn[nH]n2)c1,-12%,8%,-9%,2%,4%,12
COCCn1c(SCC(=O)Nc2ccc(F)cc2)nc2c(c1=O)SCC2,2%,-1%,.,-15%,5%,24
COc1ccccc1NC(=O)C1CCCN(c2nnc(C)c3c(C)n(-c4ccccc4)nc23)C1 (stereo unspecified),.,.,.,8.2µM*,16µM*,.
Cn1c2ccccc2c(=O)c2cc(C#Cc3cccc(N)c3)ccc21,-24%,-22%,?,?,?,-2
c1ccc2c(-c3ccc4nncn4c3)cncc2c1,1%,30%,.,?,?,14
CCN1CCN(c2ccc(S(=O)(=O)N3CCOCC3)cc2NC(=O)/C=C/c2ccc([N+](=O)[O-])cc2)CC1,-6%,-6%,12%,2.9µM*,?,-106*
c1cncc(-c2nnc3sc(C4CCCCC4)nn23)c1,7%,4%,-1%,?,-20%,-21
NC(=O)c1cccc(-c2ccnc3c2CC(C(=O)Nc2cccc(Oc4ccccc4)c2)O3)c1 (stereo unspecified),?,23µM*,.,?,?,-11
COc1ccc(NC(=O)c2cc(-c3ccccc3OC)on2)cc1,4.5µM*,6.3µM*,?,2.8µM*,2.8µM*,23
CC(C)CN(CC(C)C)c1ccc(/C=N/n2cnnc2)cc1[N+](=O)[O-],-14%,-1%,-12%,?,?,-55*
COc1ccc(CCNC(=O)Cn2c(-c3cccs3)cc3cc(F)ccc32)cc1OC,.,.,.,9.2µM*,7.3µM*,.
CC1CCC2(CC1)NC(=S)N(C(C)(C)C)N2 (stereo unspecified),3%,3%,-11%,-12%,7%,.
Cc1cccc(NC(=O)/C(C#N)=C/c2ccc[nH]2)c1C,0%,0%,?,?,12µM*,15
SMILES,HT1080NT lethal,HT1080 IDH1KD tx,ELG1 DNA repair,TDP1 cell noCPT,TDP1 cell CPT,IL1B secr inh
CCOC(=O)CNC(=O)Nc1cc(C(=O)NCc2ccccc2OC)ccc1N1CCCC1,.,.,.,-25%,-10%,.
COc1ccc(Nc2ccc(S(=O)(=O)N3CCCCC3)cc2[N+](=O)[O-])cc1Cl,-1%,-9%,-3%,?,?,-14
CCS(=O)(=O)c1ncc(Cl)c(C(=O)N2CCN(c3cccc(Cl)c3)CC2)n1,.,.,.,0.21µM*,0.26µM*,.
CCc1ccc(C2CC(=O)N3CN(c4ccccc4)CSC3=C2C#N)cc1 (stereo unspecified),0%,-11%,7%,?,?,-14
COc1ccc(CN(C(=O)Nc2ccccc2)c2ccccn2)cc1OC,.,.,.,-18%,3%,.
Cc1cccc(C(=O)N2CCc3cc(CNS(=O)(=O)c4ccc(F)c(Cl)c4)ccc32)c1,.,.,.,1.2µM*,1.6µM*,.
CCOc1ccccc1N(CC(=O)Nc1ccc(OC)cc1OC)S(=O)(=O)c1ccccc1,9%,-10%,16µM*,26µM*,?,0
O=C(Nc1ccccc1)N1CCC2(CC1)CCN(C(=O)c1csnn1)CC2,.,.,.,-9%,12%,.
COC(=O)CC1C(C)(C)C(=O)C2CC3=C4CC(=O)OC(c5ccoc5)[C@]4(C)CCC3[C@@]1(C)C2=O (stereo partly specified),.,.,.,-7%,-13%,.
CCOc1ccc(-c2cc(-c3nc(-c4cc(OC)c(OC)c(OC)c4)no3)[nH]n2)cc1,.,.,.,9.2µM*,9.2µM*,.
CC(C)CSc1nnc(-c2ccccc2)c(-c2ccccc2)n1,.,.,.,?,-23%,.
Cc1cc(=O)oc2c3c4c(cc12)OCCN4CCC3,6%,-8%,-12%,-29%,?,11
CCc1cc2c(=O)nc3n(c2s1)Cc1ccccc1/C3=C(/O)c1ccccc1Cl,0%,-2%,-1%,8.2µM*,8.2µM*,-16
Oc1csc(Cc2nc(-c3ccc(-c4ccccc4)cc3)cs2)n1,7%,-2%,?,1%,1%,23
